Screening data deposited in PubChem BioAssay by National Center for Advancing Translational Sciences (NCATS).
HEK cytotox – HEK 293 cell cytotoxicity. HEK 293 viability, ATP luminescence (CellTiter-Glo), 48-72 h. Potency, µM (highest dose often 115 µM), usual class: inhibitors. hit rate 6.6% among 94,000; also: nearly all actives have a fitted effect of over 60% in size
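Pintool-delivered compounds were incubated with HEK 293 cells (250 cells/well) at 37 degree Celsius for 48 or 72 hr. ATP-dependent luminescence (CellTiter-Glo) then reported remaining viable cells.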
NPR1 antag – human Npr1 receptor antagonism. P16066. HEK293 hNpr1 GloSensor cGMP, ANP-stimulated luminescence. Potency, µM (doses to about 46.3 µM), actives largely listed as inhibitors. hit rate 1.6% among 76,000. AID 1347048; calls by dose curve; also: nearly all actives have a fitted effect of over 60% in size
Target sequence (P16066 whole entry, looked up): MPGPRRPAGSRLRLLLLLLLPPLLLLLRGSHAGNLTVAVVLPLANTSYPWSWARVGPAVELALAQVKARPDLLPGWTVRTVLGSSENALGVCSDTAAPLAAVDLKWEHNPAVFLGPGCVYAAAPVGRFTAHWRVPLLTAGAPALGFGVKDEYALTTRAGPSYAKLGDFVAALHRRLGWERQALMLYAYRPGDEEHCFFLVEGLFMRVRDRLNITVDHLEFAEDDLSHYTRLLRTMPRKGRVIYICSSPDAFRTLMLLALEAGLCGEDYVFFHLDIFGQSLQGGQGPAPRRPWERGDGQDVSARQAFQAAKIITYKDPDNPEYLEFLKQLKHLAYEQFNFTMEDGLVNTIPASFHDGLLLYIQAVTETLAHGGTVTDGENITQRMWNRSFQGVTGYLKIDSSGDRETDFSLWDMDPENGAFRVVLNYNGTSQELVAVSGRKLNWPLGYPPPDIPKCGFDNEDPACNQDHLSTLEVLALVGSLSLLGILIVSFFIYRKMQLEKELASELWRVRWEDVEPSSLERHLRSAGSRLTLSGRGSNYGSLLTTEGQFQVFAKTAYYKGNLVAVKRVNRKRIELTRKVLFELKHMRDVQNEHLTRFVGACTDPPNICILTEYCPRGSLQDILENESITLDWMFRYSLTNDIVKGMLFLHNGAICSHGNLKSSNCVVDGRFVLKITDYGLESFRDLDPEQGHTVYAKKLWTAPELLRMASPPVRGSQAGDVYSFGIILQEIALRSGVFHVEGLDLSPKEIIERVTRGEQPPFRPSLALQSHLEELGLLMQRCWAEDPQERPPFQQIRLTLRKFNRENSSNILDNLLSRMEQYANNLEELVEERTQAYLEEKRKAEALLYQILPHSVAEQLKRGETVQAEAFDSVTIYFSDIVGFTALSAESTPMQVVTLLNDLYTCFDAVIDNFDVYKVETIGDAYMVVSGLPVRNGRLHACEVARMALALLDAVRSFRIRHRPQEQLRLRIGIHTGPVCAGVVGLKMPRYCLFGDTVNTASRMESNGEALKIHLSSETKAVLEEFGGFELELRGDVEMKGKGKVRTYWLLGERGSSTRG
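Compound pre-incubated 30 min at room temperature on GloSensor-loaded HEK293 cells stably carrying hNpr1 and the pGS-40F cGMP biosensor. Stimulation uses hNppA at 0.1 nM final; luminescence is taken at baseline and 20 min post-agonist.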
NIH3T3 tox – NIH 3T3 cell cytotoxicity | NIH 3T3 viability, CellTiter-Glo ATP luminescence, 48-72 h | Potency, µM (titrated, usually from 96.7 µM), most hits filed as inhibitors | hit rate 4.3% among 94,000 | AID 1345082; also: nearly all actives have a fitted effect of over 55% in size
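NIH 3T3 cells at 400 cells/well received 23 nL of compound by pintool and were incubated 48 or 72 h at 37 °C. Viability was read as ATP-coupled CellTiter-Glo luminescence.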
FLuc inh – inhibitors of firefly (Photinus pyralis) luciferase | P08659 | Potency, µM (series often up to 115 µM), most hits filed as inhibitors | purified P. pyralis luciferase, luminescence, biochemical | AID 1347043 | hit rate 2.5% among 76,000; also: nearly all actives have a fitted effect of over 65% in size
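Luminescence read by CCD imager after adding enzyme (10nM final) to wells holding compound, titrated in qHTS. Substrates 10uM each D-luciferin and ATP; buffer 50mM Tris acetate pH 7.5, 10mM Mg acetate, Tween-20, BSA.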
Hits are given with their value; i = inactive; ? = inconclusive; nt = no result shown. Hits are enriched below; roughly 11% of the tested compounds scored in any of these assays. Unless noted, calls follow the shape of the dose curve; as a rule, active = well fitted curve in the direction sought with a large enough effect; inconclusive = small, poorly fitted or top-dose-only effect, or another doubt; inactive = no such curve, though single readings can be large; an effect the other way counts as inactive or inconclusive.

SMILES	HEK cytotox	NPR1 antag	NIH3T3 tox	FLuc inh
O=C(NCc1ccccc1)c1cc2n(n1)CC(c1ccc(Cl)cc1)OC2 (centres undefined)	?	?	?	i
CC1=C[C@@H](CNS(C)(=O)=O)[C@H](C(C)C)C[C@H]1Cc1nc2ccc(F)cc2[nH]1	89.1µM	?	?	i
COc1cccc2sc(NC(=O)c3ccc4c(c3)OCCN(C3CCC3)C4)nc12	32µM	?	?	?
O=C(CC1CCCN(c2cnn(CC3CC3)c(=O)c2)C1)NCCc1c[nH]c2ccccc12 (centres undefined)	79.4µM	i	?	i
N#Cc1cccc(CN2Cc3[nH]cnc3C[C@H]2c2nc(-c3ccccc3)no2)c1	89.1µM	i	?	63.1µM
O=C(c1ccc(C(F)(F)F)cc1)N1CCCC(C(=O)N2CCC(c3nc4ncccc4[nH]3)CC2)C1 (centres undefined)	i	nt	i	nt
O=C(NCc1ccccc1Cl)C1CCN(c2nccc(Nc3ccccc3F)n2)CC1	?	nt	40µM	nt
COc1cccc(-c2ccc(CN3CCCC(NC(=O)C4CCCC4)C3)cc2)c1 (centres undefined)	20µM	nt	35µM	nt
CCc1ccc(CNC(=O)C2CCN(C(=O)c3nnn4c3COC(c3ccc(C)cc3)C4)CC2)cc1 (centres undefined)	i	i	i	40µM
O=C(c1cc2n(n1)CC(c1ccc(Cl)cc1)OC2)N1CCN(c2ccc(F)cc2)CC1 (centres undefined)	39.8µM	?	?	i
COc1ccc(-c2nc(C(C)C)nc3c2CN([S+](=O)([O-])c2cccc(OC)c2)CC3)cc1	?	i	?	i
Clc1ccc(C2Cn3nnc(-c4nc(-c5ccccn5)no4)c3CO2)cc1 (centres undefined)	i	i	i	?
Cn1ncc2c(C(=O)NCc3ccccc3F)cc(-c3ccccc3C(F)(F)F)nc21	40µM	nt	?	nt
COc1ccc(CNC(=O)C2CCCCN2Cc2ccc(-c3ccccc3OC)cc2)cc1OC (centres undefined)	31.6µM	nt	?	nt
COc1ccc(C(=O)N[C@H]2CO[C@H]3[C@@H]2OC[C@H]3OCC(N)=O)cc1	i	i	i	i
CS(=O)(=O)c1ccc(CN2C[C@@H]3C[C@H]2C(=O)N(Cc2ccc(OC(F)(F)F)cc2)c2ccccc2O3)cc1	31.6µM	i	31.6µM	i
CNC(=O)CCn1ncc2cc(OCc3ccccc3-c3cccnc3)ccc21	?	i	?	i
O=C(C[C@@H]1CCNC[C@@H]1Cc1cc(COc2ccccc2)on1)N1CCC(Cc2ccccc2)CC1	25µM	i	28µM	i
CCc1noc(-c2cn(C3CCCN(C(=O)c4ccc(C)s4)C3)nn2)n1 (centres undefined)	i	i	i	i
O=C(Cc1ccsc1)NC1CCCN(c2cc(-c3ccc(F)cc3)[nH]n2)C1 (centres undefined)	?	i	?	i
O=C(NC1CC1)c1ccc2nc(-c3cccnc3Cl)oc2c1	i	nt	i	nt
O=C(c1ccc(F)cc1)N1CCCC(C(=O)N2CCC(c3nc4ccncc4[nH]3)CC2)C1 (centres undefined)	i	nt	i	nt
Cc1cc(C)cc(-c2ccc(CN3CCCC(NC(=O)c4ccc(Cl)nc4)C3)cc2)c1 (centres undefined)	?	nt	i	nt
CCC1(N2CCN(C(=O)Nc3cc(Cl)ccc3OC)CC2)CCN(C(=O)NC)C1 (centres undefined)	i	i	i	i
CCOc1ccc2ccccc2c1C(C(=O)O)N1CCN(CC2CC2)CC1 (centres undefined)	i	i	i	i
SMILES	HEK cytotox	NPR1 antag	NIH3T3 tox	FLuc inh
CNC(=O)C1CCCN(Cc2cccc(-c3cccs3)c2)C1 (centres undefined)	100µM	nt	i	nt
Cc1cc(C)nc(N2CC3(COCC(=O)N(Cc4cccc(OC(F)(F)F)c4)C3)C2)n1	?	i	i	i
COc1ccc(CN[C@H]2C[C@@H](Cc3cc(CN(C)c4ccccc4)on3)C2(C)C)cc1	28µM	i	?	i
O=C(c1cccc(O)c1)N1CC=C(c2cnc3cnc(-c4ccccc4)cn23)CC1	100µM	i	?	i
CCN1C(=O)CCc2cc(NC(=O)CC(C)C)ccc21	i	i	i	i
CN1[C@@H](CCC(=O)N2CCC(O)CC2)CNC(=O)[C@@H]2[C@H]1CCN2Cc1nc2ccccc2n1C	i	i	i	i
F[C@@H]1CN(CC2CC2)C[C@@H]1OCc1nc2ccccc2o1	i	i	i	35.5µM
Cc1ccc(C)c(NC(=O)Cn2nc3c(cc2=O)CCCCC3)c1	i	i	i	i
CC1(C)[C@H](Cc2cc(CN3CCCCC3)on2)C[C@@H]1NC(=O)c1ccccc1	?	i	?	i
O=C(Nc1ccc2ncnc(N3CCCCC3)c2c1)c1c(F)cccc1Cl	50µM	i	?	i
CCN1c2cc(C(=O)Nc3ccc(F)cc3F)ccc2C(=O)N2CCCCCC21 (centres undefined)	?	i	?	i
O=C1COc2ccc(-c3ccncc3)nc2CN1Cc1ccc(C(F)(F)F)cc1	79µM	i	?	i
O=c1c2nc(-c3ccccc3)ccc2ncn1-c1ccc(F)cc1F	?	i	28.2µM	i
CN(C)C(=O)c1ccc(OC2CCN(C(=O)c3ccc(F)c(F)c3)CC2)nc1	?	i	?	i
CCOC(=O)N1CC(CN2C(=O)c3c(c(C)nn3-c3ccccc3)C2C2CC2)C1 (centres undefined)	35µM	nt	40µM	nt
Cc1c(F)cccc1NC(=O)Nc1cccc(-c2ccc(N3CCOCC3)nn2)c1	i	?	i	0.631µM
Cc1cc(-c2cc3c(nc2-c2ccccc2)nc(C(=O)NC2CCN(C)CC2)n3C)ccn1	?	i	25.1µM	i
Cc1nc(CC2CCN(C(=O)Nc3ccc4c(c3)OCCO4)CC2)n[nH]1	i	i	i	44.7µM
COCc1ccc2c(c1)c(OC(C)(C)C(=O)NC1CCOCC1)nn2CCC(C)C	?	i	?	i
O=C(CC(c1cccc2c1OCO2)c1c[nH]c2ccccc12)NCc1ccccc1 (centres undefined)	?	i	?	i
CCOC(=O)C1(Cc2cccc(OC)c2)CCCN(C(=O)COc2ccccc2)C1 (centres undefined)	?	i	i	35.5µM
Cn1ncc2c(C(=O)C3CCN(Cc4ccccc4)CC3)cc(-c3ccccc3C(F)(F)F)nc21	20µM	nt	32µM	nt
O=C1CC(c2ccccc2)N(Cc2cn[nH]c2-c2cccs2)CCCCCN1 (centres undefined)	79µM	i	?	i
CN1c2cc(C(=O)Nc3ccc(F)c(F)c3)ccc2C(=O)N2CCCCC21 (centres undefined)	i	i	i	?
Cc1nc2scc(CC(=O)NCC(C)C)n2c(=O)c1-c1cc(C)n(-c2ccc(C(C)C)cc2)n1	79µM	i	?	?
O=C(NCC1CCN(c2cc(-c3ccccc3)[nH]n2)CC1)c1n[nH]c2c1CCCC2	?	?	32µM	?
O=C(Nc1ccccc1F)NC1CCN(Cc2cccc(-c3ccc(F)c(F)c3)c2)CC1	?	nt	11µM	nt
Cc1cc(CNC(=O)[C@@H]2CCC[C@@H](NC(=O)NC3(c4ccccc4)CCOCC3)CN(C)C(=O)C2)no1	i	i	i	i
